In PMC11006913:
Changes are numbered by the printed parent chain.

What was measured:
Test in all cases: PBM; 200 nM protein, PBS
Conditions in all cases: dsDNA, one strand shown
[1] = molecular target: T1, VENTX (Homo sapiens, UniProt O95231 78-163, R121Q)
T1 sequence: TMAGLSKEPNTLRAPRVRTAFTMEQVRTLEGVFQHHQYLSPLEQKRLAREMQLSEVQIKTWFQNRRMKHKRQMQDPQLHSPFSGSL

[2] = molecular target: T2, VENTX (Homo sapiens, UniProt O95231 78-163)
T2 sequence: T1 sequence with Q44R

[3] = molecular target: T3, VENTX (Homo sapiens, UniProt O95231 78-163, Y115F)
T3 sequence: T1 sequence with Y38F, Q44R

[4] = molecular target: HOXA2 (Homo sapiens, UniProt O43364 129-215, R185T)
[5] = molecular target: HOXA4 (Homo sapiens, UniProt Q00056 201-287, R217L)
[6] = molecular target: HOXA2 (Homo sapiens, UniProt O43364 129-215, R185K)
[7] = molecular target: HOXA2 (Homo sapiens, UniProt O43364 129-215, Y150S)
[8] = molecular target: HOXA2 (Homo sapiens, UniProt O43364 129-215)
[9] = molecular target: ALX3 (Homo sapiens, UniProt O95076 139-225, N203Q)
[10] = molecular target: T4, PAX4 (Homo sapiens, UniProt O43316 9-242, F177V)
T4 sequence: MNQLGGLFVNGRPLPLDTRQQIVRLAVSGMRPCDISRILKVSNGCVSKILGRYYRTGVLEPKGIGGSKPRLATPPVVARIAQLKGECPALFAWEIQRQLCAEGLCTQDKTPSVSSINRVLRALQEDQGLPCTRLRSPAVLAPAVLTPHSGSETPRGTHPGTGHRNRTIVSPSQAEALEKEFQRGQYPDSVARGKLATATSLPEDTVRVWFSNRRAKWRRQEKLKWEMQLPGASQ

[11] = molecular target: T5, PAX4 (Homo sapiens, UniProt O43316 9-242, R227W)
T5 sequence: T4 sequence with V169F, R219W

[12] = molecular target: HOXB6 (Homo sapiens, UniProt P17509 132-218, K202E)
[13] = molecular target: HOXB6 (Homo sapiens, UniProt P17509 132-218)
[14] = molecular target: ALX3 (Homo sapiens, UniProt O95076 139-225)
[15] = molecular target: VAX1 (Homo sapiens, UniProt Q5SQQ9 86-172)
[16] = molecular target: ALX3 (Homo sapiens, UniProt O95076 139-225, L168Q)
[17] = molecular target: ALX3 (Homo sapiens, UniProt O95076 139-225, L168V)
[18] = molecular target: VAX1 (Homo sapiens, UniProt Q5SQQ9 86-172, T142I)
[19] = molecular target: ALX3 (Homo sapiens, UniProt O95076 139-225, N203S)
[20] = molecular target: VAX1 (Homo sapiens, UniProt Q5SQQ9 86-172, K157R)
[21] = molecular target: T6, NKX2-6 (Homo sapiens, UniProt A6NCS4 118-204, R150C)
T6 sequence: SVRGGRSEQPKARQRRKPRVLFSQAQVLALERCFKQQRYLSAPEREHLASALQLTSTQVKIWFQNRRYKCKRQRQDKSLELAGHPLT

[22] = molecular target: HOXD13 (Homo sapiens, UniProt P35453 263-343)
[23] = molecular target: HOXD13 (Homo sapiens, UniProt P35453 263-343, T313A)
[24] = molecular target: ALX1 (Homo sapiens, UniProt Q15699 118-204, L144V)
[25] = molecular target: ALX1 (Homo sapiens, UniProt Q15699 118-204, L144R)
[26] = molecular target: ALX1 (Homo sapiens, UniProt Q15699 118-204)
[27] = molecular target: MSX2 (Homo sapiens, UniProt P35548 130-214, R199I)
[28] = molecular target: MSX2 (Homo sapiens, UniProt P35548 130-214)
[29] = molecular target: MSX2 (Homo sapiens, UniProt P35548 130-214, F161Y)
Chain of MSX2 (Homo sapiens, UniProt P35548 130-214, F161Y) (P35548 130-214 F161Y): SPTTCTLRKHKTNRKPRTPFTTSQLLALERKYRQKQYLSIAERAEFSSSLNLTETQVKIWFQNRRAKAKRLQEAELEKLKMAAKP

Chain of ALX3 (Homo sapiens, UniProt O95076 139-225, N203S) (O95076 139-225 N203S): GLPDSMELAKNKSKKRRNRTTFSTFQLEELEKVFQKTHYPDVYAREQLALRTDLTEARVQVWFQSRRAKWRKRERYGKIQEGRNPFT
Chain of ALX3 (Homo sapiens, UniProt O95076 139-225, N203Q) (O95076 139-225 N203Q): as the sequence (O95076 139-225 N203S) above, with S65Q counted along it
Chain of HOXA2 (Homo sapiens, UniProt O43364 129-215) (O43364 129-215): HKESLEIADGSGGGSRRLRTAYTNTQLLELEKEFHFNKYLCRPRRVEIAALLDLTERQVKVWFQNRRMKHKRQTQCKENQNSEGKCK
Chain of ALX3 (Homo sapiens, UniProt O95076 139-225, L168V) (O95076 139-225 L168V): as the sequence (O95076 139-225 N203S) above, with L30V, S65N counted along it
Chain of ALX3 (Homo sapiens, UniProt O95076 139-225, L168Q) (O95076 139-225 L168Q): as the sequence (O95076 139-225 N203S) above, with L30Q, S65N counted along it
Chain of HOXA2 (Homo sapiens, UniProt O43364 129-215, R185T) (O43364 129-215 R185T): as the sequence (O43364 129-215) above, with R57T counted along it
Chain of HOXA2 (Homo sapiens, UniProt O43364 129-215, R185K) (O43364 129-215 R185K): as the sequence (O43364 129-215) above, with R57K counted along it
Chain of ALX3 (Homo sapiens, UniProt O95076 139-225) (O95076 139-225): as the sequence (O95076 139-225 N203S) above, with S65N counted along it
Chain of HOXA2 (Homo sapiens, UniProt O43364 129-215, Y150S) (O43364 129-215 Y150S): as the sequence (O43364 129-215) above, with Y22S counted along it
Chain of ALX1 (Homo sapiens, UniProt Q15699 118-204) (Q15699 118-204): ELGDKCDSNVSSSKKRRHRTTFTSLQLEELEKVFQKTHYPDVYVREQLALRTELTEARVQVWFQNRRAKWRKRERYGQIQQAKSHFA
Chain of ALX1 (Homo sapiens, UniProt Q15699 118-204, L144R) (Q15699 118-204 L144R): as the sequence (Q15699 118-204) above, with L27R counted along it
Chain of VAX1 (Homo sapiens, UniProt Q5SQQ9 86-172, T142I) (Q5SQQ9 86-172 T142I): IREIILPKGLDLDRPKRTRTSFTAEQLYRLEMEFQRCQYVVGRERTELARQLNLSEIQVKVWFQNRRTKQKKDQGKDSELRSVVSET
Chain of ALX1 (Homo sapiens, UniProt Q15699 118-204, L144V) (Q15699 118-204 L144V): as the sequence (Q15699 118-204) above, with L27V counted along it
Chain of HOXB6 (Homo sapiens, UniProt P17509 132-218) (P17509 132-218): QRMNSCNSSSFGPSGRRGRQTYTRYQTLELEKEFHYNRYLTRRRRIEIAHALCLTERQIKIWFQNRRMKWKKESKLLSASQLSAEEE
Chain of VAX1 (Homo sapiens, UniProt Q5SQQ9 86-172, K157R) (Q5SQQ9 86-172 K157R): as the sequence (Q5SQQ9 86-172 T142I) above, with I57T, K72R counted along it
Chain of VAX1 (Homo sapiens, UniProt Q5SQQ9 86-172) (Q5SQQ9 86-172): as the sequence (Q5SQQ9 86-172 T142I) above, with I57T counted along it
Chain of HOXB6 (Homo sapiens, UniProt P17509 132-218, K202E) (P17509 132-218 K202E): as the sequence (P17509 132-218) above, with K71E counted along it
Chain of HOXA4 (Q00056 201-287 R217L): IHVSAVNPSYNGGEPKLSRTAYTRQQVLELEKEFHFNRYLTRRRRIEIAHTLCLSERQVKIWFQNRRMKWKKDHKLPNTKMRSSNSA
Chain of MSX2 (Homo sapiens, UniProt P35548 130-214, R199I) (P35548 130-214 R199I): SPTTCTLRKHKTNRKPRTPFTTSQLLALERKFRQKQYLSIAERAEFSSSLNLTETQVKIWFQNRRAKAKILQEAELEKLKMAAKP
Chain of MSX2 (Homo sapiens, UniProt P35548 130-214) (P35548 130-214): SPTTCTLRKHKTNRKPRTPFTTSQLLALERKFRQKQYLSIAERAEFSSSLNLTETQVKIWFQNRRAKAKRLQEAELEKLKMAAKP
Chain of HOXD13 (Homo sapiens, UniProt P35453 263-343) (P35453 263-343): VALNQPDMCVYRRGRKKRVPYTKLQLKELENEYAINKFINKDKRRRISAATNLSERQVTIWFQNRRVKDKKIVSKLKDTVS
Chain of HOXD13 (Homo sapiens, UniProt P35453 263-343, T313A) (P35453 263-343 T313A): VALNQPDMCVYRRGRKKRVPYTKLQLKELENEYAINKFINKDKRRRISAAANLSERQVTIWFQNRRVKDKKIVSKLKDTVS

Sequence: CATTAGCG
- binding signal [1]: 11.8 upbm affinity estimate (log intensity, higher = more binding, comparable within an allelic series)
- binding signal [2]: 12.7 upbm affinity estimate (log intensity, higher = more binding, comparable within an allelic series)
- binding signal [3]: 11.6 upbm affinity estimate (log intensity, higher = more binding, comparable within an allelic series)
- binding signal [4]: 12.3 upbm affinity estimate (log intensity, higher = more binding, comparable within an allelic series)
- binding signal [5]: 11.4 upbm affinity estimate (log intensity, higher = more binding, comparable within an allelic series)
- binding signal [6]: 13.1 upbm affinity estimate (log intensity, higher = more binding, comparable within an allelic series)
- binding signal [7]: 10.7 upbm affinity estimate (log intensity, higher = more binding, comparable within an allelic series)
- binding signal [8]: 12.1 upbm affinity estimate (log intensity, higher = more binding, comparable within an allelic series)

Sequence: ACATATTA
- binding signal [1]: 10.6 upbm affinity estimate (log intensity, higher = more binding, comparable within an allelic series)
- binding signal [2]: 11.3 upbm affinity estimate (log intensity, higher = more binding, comparable within an allelic series)
- binding signal [3]: 10.4 upbm affinity estimate (log intensity, higher = more binding, comparable within an allelic series)
- binding signal [9]: 8.55 upbm affinity estimate (log intensity, higher = more binding, comparable within an allelic series)
- binding signal [10]: 10.8 upbm affinity estimate (log intensity, higher = more binding, comparable within an allelic series)
- binding signal [11]: 11 upbm affinity estimate (log intensity, higher = more binding, comparable within an allelic series)

Sequence: CCTGCTGC
- binding signal [1]: 8.37 upbm affinity estimate (log intensity, higher = more binding, comparable within an allelic series)
- binding signal [2]: 8.45 upbm affinity estimate (log intensity, higher = more binding, comparable within an allelic series)
- binding signal [3]: 8.42 upbm affinity estimate (log intensity, higher = more binding, comparable within an allelic series)
- binding signal [12]: 9.18 upbm affinity estimate (log intensity, higher = more binding, comparable within an allelic series)
- binding signal [13]: 9.23 upbm affinity estimate (log intensity, higher = more binding, comparable within an allelic series)

Sequence: AAATTACC
- binding signal [1]: 11.1 upbm affinity estimate (log intensity, higher = more binding, comparable within an allelic series)
- binding signal [2]: 11.5 upbm affinity estimate (log intensity, higher = more binding, comparable within an allelic series)
- binding signal [3]: 11 upbm affinity estimate (log intensity, higher = more binding, comparable within an allelic series)
- binding signal [12]: 9.94 upbm affinity estimate (log intensity, higher = more binding, comparable within an allelic series)
- binding signal [13]: 11.6 upbm affinity estimate (log intensity, higher = more binding, comparable within an allelic series)

Sequence: GCTTATTA
- binding signal [1]: 10.2 upbm affinity estimate (log intensity, higher = more binding, comparable within an allelic series)
- binding signal [2]: 10.8 upbm affinity estimate (log intensity, higher = more binding, comparable within an allelic series)
- binding signal [3]: 10.3 upbm affinity estimate (log intensity, higher = more binding, comparable within an allelic series)
- binding signal [4]: 10.9 upbm affinity estimate (log intensity, higher = more binding, comparable within an allelic series)
- binding signal [6]: 12.2 upbm affinity estimate (log intensity, higher = more binding, comparable within an allelic series)
- binding signal [7]: 10.7 upbm affinity estimate (log intensity, higher = more binding, comparable within an allelic series)
- binding signal [8]: 10.7 upbm affinity estimate (log intensity, higher = more binding, comparable within an allelic series)

Sequence: CGGCGTGC
- binding signal [1]: 8.01 upbm affinity estimate (log intensity, higher = more binding, comparable within an allelic series)
- binding signal [2]: 7.84 upbm affinity estimate (log intensity, higher = more binding, comparable within an allelic series)
- binding signal [3]: 8.12 upbm affinity estimate (log intensity, higher = more binding, comparable within an allelic series)
- binding signal [9]: 7.7 upbm affinity estimate (log intensity, higher = more binding, comparable within an allelic series)
- binding signal [14]: 7.74 upbm affinity estimate (log intensity, higher = more binding, comparable within an allelic series)
- binding signal [15]: 7.08 upbm affinity estimate (log intensity, higher = more binding, comparable within an allelic series)
- binding signal [16]: 7.73 upbm affinity estimate (log intensity, higher = more binding, comparable within an allelic series)
- binding signal [17]: 7.75 upbm affinity estimate (log intensity, higher = more binding, comparable within an allelic series)
- binding signal [18]: 7.28 upbm affinity estimate (log intensity, higher = more binding, comparable within an allelic series)
- binding signal [19]: 7.71 upbm affinity estimate (log intensity, higher = more binding, comparable within an allelic series)
- binding signal [20]: 7.16 upbm affinity estimate (log intensity, higher = more binding, comparable within an allelic series)

Sequence: CCCGACCG
- binding signal [1]: 8.21 upbm affinity estimate (log intensity, higher = more binding, comparable within an allelic series)
- binding signal [2]: 8.16 upbm affinity estimate (log intensity, higher = more binding, comparable within an allelic series)
- binding signal [3]: 8.1 upbm affinity estimate (log intensity, higher = more binding, comparable within an allelic series)
- binding signal [21]: 9.21 upbm affinity estimate (log intensity, higher = more binding, comparable within an allelic series)
- binding signal [9]: 7.73 upbm affinity estimate (log intensity, higher = more binding, comparable within an allelic series)
- binding signal [14]: 7.81 upbm affinity estimate (log intensity, higher = more binding, comparable within an allelic series)
- binding signal [16]: 7.73 upbm affinity estimate (log intensity, higher = more binding, comparable within an allelic series)
- binding signal [17]: 7.72 upbm affinity estimate (log intensity, higher = more binding, comparable within an allelic series)
- binding signal [19]: 7.76 upbm affinity estimate (log intensity, higher = more binding, comparable within an allelic series)

Sequence: AGCGTGCC
- binding signal [1]: 8.06 upbm affinity estimate (log intensity, higher = more binding, comparable within an allelic series)
- binding signal [2]: 7.96 upbm affinity estimate (log intensity, higher = more binding, comparable within an allelic series)
- binding signal [3]: 8.06 upbm affinity estimate (log intensity, higher = more binding, comparable within an allelic series)
- binding signal [9]: 7.73 upbm affinity estimate (log intensity, higher = more binding, comparable within an allelic series)
- binding signal [14]: 7.88 upbm affinity estimate (log intensity, higher = more binding, comparable within an allelic series)
- binding signal [15]: 7.14 upbm affinity estimate (log intensity, higher = more binding, comparable within an allelic series)
- binding signal [16]: 7.81 upbm affinity estimate (log intensity, higher = more binding, comparable within an allelic series)
- binding signal [17]: 7.81 upbm affinity estimate (log intensity, higher = more binding, comparable within an allelic series)
- binding signal [18]: 7.18 upbm affinity estimate (log intensity, higher = more binding, comparable within an allelic series)
- binding signal [19]: 7.76 upbm affinity estimate (log intensity, higher = more binding, comparable within an allelic series)
- binding signal [20]: 7.13 upbm affinity estimate (log intensity, higher = more binding, comparable within an allelic series)

Sequence: ACTTATAA
- binding signal [1]: 9.95 upbm affinity estimate (log intensity, higher = more binding, comparable within an allelic series)
- binding signal [2]: 10.5 upbm affinity estimate (log intensity, higher = more binding, comparable within an allelic series)
- binding signal [3]: 10 upbm affinity estimate (log intensity, higher = more binding, comparable within an allelic series)
- binding signal [22]: 11.3 upbm affinity estimate (log intensity, higher = more binding, comparable within an allelic series)
- binding signal [23]: 11 upbm affinity estimate (log intensity, higher = more binding, comparable within an allelic series)

Sequence: GCCCCGGC
- binding signal [1]: 8.07 upbm affinity estimate (log intensity, higher = more binding, comparable within an allelic series)
- binding signal [2]: 7.98 upbm affinity estimate (log intensity, higher = more binding, comparable within an allelic series)
- binding signal [3]: 7.96 upbm affinity estimate (log intensity, higher = more binding, comparable within an allelic series)
- binding signal [24]: 6.69 upbm affinity estimate (log intensity, higher = more binding, comparable within an allelic series)
- binding signal [25]: 6.67 upbm affinity estimate (log intensity, higher = more binding, comparable within an allelic series)
- binding signal [26]: 6.32 upbm affinity estimate (log intensity, higher = more binding, comparable within an allelic series)

Sequence: CCTGGCTC
- binding signal [1]: 8.01 upbm affinity estimate (log intensity, higher = more binding, comparable within an allelic series)
- binding signal [2]: 8.1 upbm affinity estimate (log intensity, higher = more binding, comparable within an allelic series)
- binding signal [3]: 8.06 upbm affinity estimate (log intensity, higher = more binding, comparable within an allelic series)
- binding signal [27]: 9.46 upbm affinity estimate (log intensity, higher = more binding, comparable within an allelic series)
- binding signal [28]: 9.51 upbm affinity estimate (log intensity, higher = more binding, comparable within an allelic series)
- binding signal [29]: 9.47 upbm affinity estimate (log intensity, higher = more binding, comparable within an allelic series)

Sequence: AGTCTGCC
- binding signal [1]: 8.03 upbm affinity estimate (log intensity, higher = more binding, comparable within an allelic series)
- binding signal [2]: 8.12 upbm affinity estimate (log intensity, higher = more binding, comparable within an allelic series)
- binding signal [3]: 8.07 upbm affinity estimate (log intensity, higher = more binding, comparable within an allelic series)
- binding signal [24]: 6.46 upbm affinity estimate (log intensity, higher = more binding, comparable within an allelic series)
- binding signal [25]: 6.59 upbm affinity estimate (log intensity, higher = more binding, comparable within an allelic series)
- binding signal [26]: 6.61 upbm affinity estimate (log intensity, higher = more binding, comparable within an allelic series)

Sequence: GCCCCCCC
- binding signal [1]: 8.24 upbm affinity estimate (log intensity, higher = more binding, comparable within an allelic series)
- binding signal [2]: 8.18 upbm affinity estimate (log intensity, higher = more binding, comparable within an allelic series)
- binding signal [3]: 8.34 upbm affinity estimate (log intensity, higher = more binding, comparable within an allelic series)
- binding signal [4]: 7.05 upbm affinity estimate (log intensity, higher = more binding, comparable within an allelic series)
- binding signal [6]: 9.94 upbm affinity estimate (log intensity, higher = more binding, comparable within an allelic series)
- binding signal [7]: 10.3 upbm affinity estimate (log intensity, higher = more binding, comparable within an allelic series)
- binding signal [8]: 7.28 upbm affinity estimate (log intensity, higher = more binding, comparable within an allelic series)
